Only some compounds are listed: those with a hit (about 11% of all), similar ones and a draw of the others.
USP17 inh – inhibitors of human USP17 deubiquitinase. hit rate 6.5% among 47,000. purified USP17, Ub-rhodamine cleavage fluorescence, 3 h. inhibition, % at 50 µM. Ubiquitin carboxyl-terminal hydrolase 17-like protein 5 (Homo sapiens), A8MUK1
Target sequence (A8MUK1 whole entry, looked up): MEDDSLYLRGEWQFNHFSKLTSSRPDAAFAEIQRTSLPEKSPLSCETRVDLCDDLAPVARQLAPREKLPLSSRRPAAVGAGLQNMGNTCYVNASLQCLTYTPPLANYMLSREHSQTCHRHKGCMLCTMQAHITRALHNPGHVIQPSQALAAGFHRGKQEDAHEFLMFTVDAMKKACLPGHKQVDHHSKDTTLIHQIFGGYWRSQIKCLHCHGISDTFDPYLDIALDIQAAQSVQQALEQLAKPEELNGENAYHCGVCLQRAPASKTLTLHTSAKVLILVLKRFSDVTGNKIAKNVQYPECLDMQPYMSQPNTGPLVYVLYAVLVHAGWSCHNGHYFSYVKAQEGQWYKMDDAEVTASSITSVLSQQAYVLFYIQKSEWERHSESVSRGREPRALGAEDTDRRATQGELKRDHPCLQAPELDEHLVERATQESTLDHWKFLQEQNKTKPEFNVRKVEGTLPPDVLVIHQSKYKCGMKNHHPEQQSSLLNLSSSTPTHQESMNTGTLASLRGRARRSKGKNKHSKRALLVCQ
USP30 inh – inhibitors of human USP30 deubiquitinase; Ubiquitin carboxyl-terminal hydrolase 30 (Homo sapiens), Q70CQ3; purified USP30, Ub-rhodamine cleavage fluorescence; inhibition, % at 25 µM; hit rate 5.3% among 47,000; AID 1645860, 2021
USP28 inh – inhibitors of human USP28 deubiquitinase. Ubiquitin carboxyl-terminal hydrolase 28 (Homo sapiens), Q96RU2. purified USP28, Ub-rhodamine cleavage fluorescence, 30 min. inhibition, % at 25 µM. hit rate 3% among 47,000
Of the large screens only hits and unclear results are named; the others gave an inactive call. Cut-off read from the data, not from the text of the source: active = inhibition above about 30%; inactive = the rest.

CC(C)c1noc(-c2ccc(OCC(=O)N3CCN(c4ccccc4F)CC3)cc2)n1	none
Cc1ccc(S(=O)(=O)N2CCc3ccc(NC(=O)Nc4cccc(C)c4)cc32)cc1	none
CC1CCc2onc(C(=O)N3CCN(Cc4ccc5c(c4)OCO5)CC3)c2C1 (configuration not stated)	none
Cc1[nH]c2ccccc2c1CCNC(=O)/C(=C/c1ccccc1)NC(=O)c1ccccc1	none
Cc1nc(N2CCCC2)ncc1-c1cc(=O)[nH]c(NCCc2ccccc2)n1	USP17 inh 50, USP30 inh 64
O=C(CCSCc1cccc(F)c1)NCCc1ccc(Cl)cc1	USP30 inh 37
O=C(Cn1c(=O)n(Cc2ccccc2)c(=O)c2ncccc21)N1CCCc2ccccc21	none
Cc1ccc(S(=O)(=O)Nc2cccc(-c3nc4cccnc4s3)c2)cc1C	USP30 inh 47
O=C(c1cnc(-c2ccc(F)cc2)nc1-c1ccncc1)N1CCC2(CC1)OCCO2	none
CC(C)CN1[C@H]2CCN(C(=O)Nc3ccccc3)CC[C@@H]2Oc2ccccc2S1(=O)=O	none
CC1(C)CC(=O)C2=C(C1)Nc1ccccc1N(C(=O)Cc1ccccc1)C2c1ccc(Cl)cc1 (configuration not stated)	USP17 inh 49
Cc1ccc(-n2ccn3c(CCC(=O)N4CCc5ccccc5C4)nnc3c2=O)cc1C	none
Cn1nc(C2CCN(S(=O)(=O)c3ccc(Cl)cc3)CC2)c2nccnc21	none
O=S(=O)(c1ccc(Cl)cc1)N1CCN(Cc2nnnn2-c2ccc(F)cc2)CC1	none
CC(C)=CCC/C(C)=C/CC/C(C)=C/Cc1c(C)[nH]c2ccccc2c1=O	none
CCNC(=O)N1CCc2c(cccc2-n2nnc(C(=O)N(C)Cc3ccco3)c2C)C1	none
COc1ccc(NC(=O)c2cccc(-c3nc(-c4ccccc4)no3)c2)c(OC)c1	none (no result: USP17 inh)
CC(C)C[C@@H]1NC(=O)[C@H](Cc2ccccc2)N(C)C(=O)[C@H](C)NC(=O)c2ccccc2NC(=O)[C@H](Cc2ccc(O)cc2)N(C)C1=O	USP17 inh 41
COc1ccc(-n2nc(C)c3c2NC(=O)CC3C(=O)c2cc3ccccc3o2)cc1 (configuration not stated)	none
Cn1c(NC(=O)c2cccc(Br)c2)c(-c2ccc(Cl)cc2)c(=O)c2ccccc21	USP17 inh 40.7
CCCCNC(=O)c1ccc(Nc2cc(C)nc3nc(-c4cccnc4)nn23)cc1	USP30 inh 47
Cc1cnnn1-c1ccc(C(=O)Nc2ccccc2C(F)(F)F)cc1	none
COc1cccc(CNC(=O)c2sc(-c3ccc(OC)c(OC)c3)nc2C)c1	USP17 inh 45
Cc1onc(-c2ccccc2)c1C(=O)NCCc1ccc(Cl)cc1Cl	none
COc1ccc(CCNC(=O)c2c(N)n(-c3cccc(Cl)c3)c3nc4ccccc4nc23)cc1	USP17 inh 65
CCc1ccccc1NS(=O)(=O)c1cc(C(=O)N2CCCC2)n(C)c1C	none
COc1cc(NC(=O)COC(=O)Cn2cnc3ccccc32)cc(OC)c1	USP28 inh 51
O=C(c1c(F)cccc1F)N1CC2CCCN2c2ccc(C(F)(F)F)cc21 (configuration not stated)	none
Cc1ccc2c(c1)c(=O)c(C(=O)c1ccccc1)cn2CC(=O)Nc1ccc(C)c(Cl)c1	none
CC(C)CC(=O)N1C[C@@H]2c3nc(Nc4ccccc4)ncc3CS(=O)(=O)[C@@H]2C1	none
COC(=O)c1ccc(CNC(=O)c2ccc(Oc3ccccc3)cc2)cc1	none
CN(C)c1ccc(CN2CC[C@@H]3[C@H]2C(=O)NC[C@H](CCC(=O)NCc2ccco2)N3C)cc1	none
COCCCNC(=O)Cn1c(=O)n(Cc2ccc(C(=O)NCc3ccccc3OC)cc2)c(=O)c2ccccc21	USP30 inh 53
COc1ccc(CN2CCc3oc(C)c(C(=O)NCc4cccnc4)c3C2)cc1	none
CCOc1ccc(S(=O)(=O)n2cc3c(=O)n(C)c(=O)n(C)c3n2)cc1	USP17 inh 33
Fc1ccc(C(c2nnnn2CCc2ccccc2)N2CCN(c3ccccc3)CC2)cc1 (configuration not stated)	none
Cc1oc(-c2ccc(Cl)cc2)cc1C(=O)Nc1ccccc1	USP30 inh 34.8
COc1ccc(CNC(=O)c2nc(-c3ccc4cc[nH]c4c3)no2)cc1	USP30 inh 41
O=C(CNC(=O)c1cc2ccccc2o1)Nc1ccc2c(c1)OCCO2	USP17 inh 63, USP28 inh 56
Cc1ccc(NC(=O)Cn2nc3c4c5c(sc4ncn3c2=O)CCCC5)cc1C	none
Cc1ccc(-n2nc(C)c3c(C)cc(C(=O)NCc4cccs4)nc32)cc1	USP17 inh 31, USP30 inh 46
COC(=O)c1cc2occc2n1CC(=O)Nc1cccc(Cl)c1C	none
O=C(NCc1ccc2c(c1)OCO2)c1cccc(-n2cnnc2)n1	none
Cc1cc(=O)oc2c1c(C)nn2-c1ccc([N+](=O)[O-])cc1	none
CC(=O)Nc1ccc2nc(N3CCC(C(=O)N4CCN(C)CC4)CC3)cc(C)c2c1	none
O=C(NC1CCC(O)CC1)N1CCCCCC1 (configuration not stated)	none
Cc1cc(NC(=O)Cn2cccc2-c2nc(-c3ccc(F)cc3)no2)n[nH]1	none (no result: USP17 inh)
O=C(Cc1ccc(-n2c(=O)[nH]c3ccsc3c2=O)cc1)N1CCC(Cc2ccccc2)CC1	USP17 inh 47, USP28 inh 37
Cc1ccc(C(=O)c2cn(CC(=O)Nc3ccccc3C)c3ccc(C)cc3c2=O)cc1	USP17 inh 40
Cc1cc(=O)n2nc(-c3ccc(Cl)cc3)nc2n1CC(=O)N(C)Cc1ccccc1	none
COc1ccc(-n2nnnc2CN2CCN(S(=O)(=O)c3ccc(F)cc3)CC2)cc1	USP17 inh 34
Cc1ccccc1Cn1ccc2ccn(Cc3cccnc3)c2c1=O	USP30 inh 30.1, USP28 inh 60.3
Cc1ccc(CC(=O)Nc2c(C)nc3scc(C)n3c2=O)cc1	none
CC(C)C(C(=O)N1CCN(c2ccccc2)CC1)N1Cc2ccccc2C1=O (configuration not stated)	none
O=c1cc(CNS(=O)(=O)C2CC2)nc2n1CCCNC2	none
COc1ccc(Nc2nc3c(S(=O)(=O)c4ccc(C(C)C)cc4)nnn3c3ccccc23)cc1	USP30 inh 31.5
Cc1cccc(NC(=O)CSc2nnc(-c3cnccn3)n2Cc2ccco2)c1	none
Cc1cc(NCC(=O)NCc2ccccc2)n2nc(-c3cccnc3)nc2n1	none
COCCCNC(=O)Cn1c(=O)n(C2CCCC2)c(=O)c2ccccc21	none
Cc1ccc(CNC(=O)Cn2c(=O)n(CCCC(=O)NCc3ccc(F)cc3)c(=O)c3ccccc32)cc1	USP17 inh 33.4
Cc1ccc(NC(=O)COc2ccc(-c3nc(C(C)C)no3)cc2)c(F)c1	USP17 inh 37, USP30 inh 32
COCCCn1c(C(=O)NCCc2ccccc2)cc2c(=O)n3cccc(C)c3nc21	USP17 inh 71
O=[N+]([O-])c1ccc(C(c2ccc[nH]2)c2ccc[nH]2)cc1	USP17 inh 37
CCOc1ccc(NC(=O)CSCc2nc(-c3ccc(OC)c(OC)c3)no2)cc1	USP17 inh 47
Cc1ccc(C)c(OCCCn2c(CCNC(=O)C3CCCCC3)nc3ccccc32)c1	none
CCOCCCNC(=O)c1cc2c(=O)n3cccc(C)c3nc2n1Cc1ccccc1	USP17 inh 41, USP30 inh 44
O=C(Cn1c(=O)c2cccn2c2ccccc21)NCc1ccc(F)cc1	none
Brc1ccc(C2(c3nc(Cc4ccccc4)no3)CCOCC2)cc1	none
CC(C)(C)c1ccc(Cn2c(/C=C/c3ccccc3)nc3ccccc32)cc1	none
CC1CCc2c(sc3nc(CN4CCOCC4)nc(NCC(=O)Nc4ccc(F)c(F)c4)c23)C1 (configuration not stated)	none

Assay outcomes: PubChem, Buhrlage Lab, Dana-Farber Cancer Institute and Novartis Institutes for BioMedical Research (Cambridge, Mass)
